Measurements taken from PubChem BioAssay.

Experiment: reversal of MRP1-mediated doxorubicin resistance, pilot screen, H69AR cells, doxorubicin co-treatment (AID 601)
Conditions: H69AR cells, CellTiter-Glo, 72 h; compound alone cytotoxicity; at 10 µM

Compound	viability [%]
CCCCN=CC1=C(O)C(C(=O)OC)C(C)(C)CC1=O (stereo not given)	91.4
Cc1ccc(C)c(C(=O)CC2(O)C(=O)N(C)c3ccccc32)c1 (stereo not given)	92.2
CC(=O)C1=C(C)Nc2ncnn2C1c1cccc(OCc2ccccc2)c1 (stereo not given)	88.6
Cc1ccc(C(=O)CC2(O)C(=O)N(C)c3ccc(Br)cc32)c(C)c1 (stereo not given)	75
Fc1cccc(Nc2ncnc3c2cnn3-c2ccccc2)c1	37.9
COc1ccc(NC(=O)NCCN2C(=O)C3C4C=CC(C4)C3C2=O)cc1 (stereo not given)	101
Cc1ccc(C)c(NC(=O)CSc2nnc(-c3ccccc3)o2)c1	89.6
O=C(NCCCN1CCOCC1)c1cc(-c2ccc(O)cc2)on1	94.8
CCOC(=O)c1ccc(NC(=O)Cn2cc3c(n2)CCC(C)C3)cc1 (stereo not given)	91.9
N#C/C(C(=O)N1CCOCC1)=C1/SC=C(c2ccccc2)N1c1ccccc1	96.1
COc1ccc(C(=O)c2coc3ccc(O)c(CN4CCCCC4)c23)cc1	75.5
CCn1c(C(=O)N2CCC(C(=O)N3CCN(c4ccccn4)CC3)CC2)cc2sccc21	87.1
CCOC(=O)N1CCN(Cc2nc3c(c(=O)n(C)c(=O)n3C)n2Cc2ccccc2)CC1	89.1
CN1CCN(C(=O)c2ccc(CS(=O)(=O)c3c(Cl)cccc3Cl)o2)CC1	94.3
CN(C)CCCN1C(=O)c2oc3ccc(Cl)cc3c(=O)c2C1c1cccnc1 (stereo not given)	83
O=C(CSc1nnc2ccccn12)c1ccccc1	94.5
Cc1ccccc1Cn1ccc(NC(=O)c2onc(C)c2Cl)n1	100
CN(CCCNC(=O)c1cn(C)c2ccc(S(=O)(=O)N(C)C)cc2c1=O)c1ccccc1	87.7
NC(=O)CN1C(=O)C(O)(CC(=O)c2ccccc2O)c2ccccc21 (stereo not given)	91.8
CC(C)CCN(C)C1CCN(S(=O)(=O)c2ccc(F)cc2)CC1	81

Compound	viability [%]
COc1ccc(C(C)N2CC34C=CC(O3)C(C(=O)OCC(C)C)C4C2=O)cc1 (stereo not given)	85.1
COc1ccc(Cl)cc1S(=O)(=O)N1CCN(c2ccc(F)cc2)CC1	75.8
Cc1sc2nc(SCC(=O)NCCO)n(C)c(=O)c2c1C	88
CC(=O)NCCc1nc2ccccc2[nH]1	93.7
CCN1C(=O)c2cccc3c(NC(=O)c4ccc(S(=O)(=O)N(C)C)cc4)ccc1c23	65.9
Cc1nc2ccccc2c2oc(C(=O)N3CCN(C(=O)c4ccco4)CC3)cc12	83.1
c1ccc(Cn2nnc3c(N4CCCCCC4)ncnc32)cc1	69.9
COC(=O)c1cn(C(=O)c2ccc(Br)o2)c2ccccc12	88.3
CS(=O)(=O)Nc1ccccc1C(=O)O	98.8
Cn1cccc1Cc1nnc(SCC(=O)NCC2CCCO2)n1-c1ccc(F)cc1 (stereo not given)	91
Cc1ccc(Cn2c(=O)c3ccccc3n3c(CCC(=O)O)nnc23)cc1	98.9
COc1ccc(OCCSc2nc3ccccc3n2CC(=O)O)cc1	97.8
CCCCSc1nc2c(cnn2-c2ccc(F)cc2)c(=O)[nH]1	74
CCOc1ccc(NC(=O)C(C)Sc2nnc(C)n2C)cc1 (stereo not given)	98.8
CCOc1ccc2[nH]c(C)cc(=O)c2c1	108
Cc1nc2ccccc2c2oc(C(=O)N3CCC(N4CCCCC4)CC3)cc12	87.4
O=C(O)c1ccc2c(c1)C(=O)N(c1ccc(Cl)cn1)C2=O	87.2
COc1cccc(-c2nc(CS(=O)(=O)CC(=O)NCc3ccc(Cl)cc3)c(C)o2)c1	87.9
COc1ccc(C(NC(=O)c2ccco2)c2ccc(OC)c(OC)c2)cc1 (stereo not given)	96.2
CCOC(=O)N1CCC(NC(=O)CN2C(=O)CCSc3ccccc32)CC1	93.1
